Source: PubChem BioAssay (NCI)
“And” between values parts separate entries of the source, which are not always exact repeats. Equal entries are not always repeated. Compounds without any hit were thinned out: in the full panel of roughly 79,000, 15% have a hit. The source holds several records for some structures; these can differ, active in one and inactive in another. The source made the active and inactive calls. No stated cut-off is given here; in the data, active means growth inhibition above about 70%; inactive means the rest.

Key:
[1] = NCI Yeast Anticancer Drug Screen. Data for the rad50EPP+ strain (AID 151);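 further: 0% = growth of vehicle-treated control cultures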; conditions: S. cerevisiae rad50 mutant strain, stronger effect = higher value
In short: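 Exposing the rad50EPP+ strain to each compound, growth was compared with vehicle-only cultures to give inhibition.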

[2] = NCI Yeast Anticancer Drug Screen. Data for the mgt1 strain (AID 153); conditions: S. cerevisiae mgt1 mutant growth inhibition, stronger effect = higher value
In short: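 Genetically defined yeast (mgt1) treated with compound; inhibition of growth expressed against vehicle-treated controls.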

[3] = NCI Yeast Anticancer Drug Screen. Data for the rad50 strain (AID 155);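 further: 0% = growth of vehicle-only cultures of the same strain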; conditions: S. cerevisiae rad50 strain growth inhibition, stronger effect = higher value
In short: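 Relative growth inhibition (compound vs vehicle) was measured in yeast with a defined repair-gene alteration.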

[4] = NCI Yeast Anticancer Drug Screen. Data for the mec2-1 strain (AID 157); conditions: S. cerevisiae mec2-1 strain, stronger effect = higher value
In short: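 Readout is yeast growth inhibition, normalised to vehicle-treated controls, in the mec2-1 strain exposed to compound.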

[5] = NCI Yeast Anticancer Drug Screen. Data for the rad14 strain (AID 159);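 further: 0% = growth of vehicle-treated control cultures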; conditions: S. cerevisiae rad14 strain growth inhibition, stronger effect = higher value
In short: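 Screen for anticancer potential: a yeast strain altered in DNA damage repair is grown with compound, and reduced growth is quantified against vehicle controls.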

[6] = NCI Yeast Anticancer Drug Screen. Data for the CLN2oe strain (AID 163);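 further: 0% = growth of vehicle-only control cultures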; conditions: S. cerevisiae CLN2oe strain, stronger effect = higher value
In short: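 Values reflect how much compound exposure reduced yeast growth, referenced to vehicle-exposed cells. Assay organism is a strain with a defined genetic change affecting cell-cycle control.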

[7] = NCI Yeast Anticancer Drug Screen. Data for the cln2 rad14 strain (AID 165);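 further: 0% = growth equal to vehicle treated cultures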; conditions: S. cerevisiae cln2 rad14 strain, stronger effect = higher value
In short: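 Relative to vehicle controls, growth inhibition of compound-treated cln2 rad14 yeast was recorded.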

[8] = NCI Yeast Anticancer Drug Screen. Data for the bub3 strain (AID 167); conditions: S. cerevisiae bub3 mutant strain, stronger effect = higher value
In short: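 Screening used yeast with an engineered genetic alteration affecting cell cycle control. Compound-exposed cultures were compared with vehicle cultures, and reduced growth was taken as inhibition.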

[9] = NCI Yeast Anticancer Drug Screen. Data for the wt2 strain (AID 169);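 further: 0% = growth of vehicle-treated yeast cultures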; conditions: S. cerevisiae wt2 strain growth inhibition, stronger effect = higher value
In short: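 Values express reduction in yeast growth under compound treatment, referenced to vehicle-treated cells.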

[10] = NCI Yeast Anticancer Drug Screen. Data for the mlh1 strain (AID 171);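 further: 0% = growth of vehicle-treated control cultures of the same strain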; conditions: S. cerevisiae mlh1 strain growth inhibition, stronger effect = higher value
In short: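 Steps: expose the defined-mutant yeast strain to compound; expose a parallel culture to vehicle; measure growth; express compound effect as inhibition relative to the vehicle culture.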

[11] = NCI Yeast Anticancer Drug Screen. Data for the sgs1 strain (AID 173);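 further: 0% = growth of vehicle-only control cultures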; conditions: S. cerevisiae sgs1 mutant, stronger effect = higher value
In short: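 Treat defined-mutant yeast with compound; measure growth; calculate inhibition relative to vehicle-treated cells.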

[12] = NCI Yeast Anticancer Drug Screen. Data for the mlh1 rad18 strain (AID 175); conditions: S. cerevisiae mlh1 rad18 strain growth inhibition, stronger effect = higher value
In short: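 Test agents were incubated with a yeast strain of defined genotype (DNA damage repair defect). Inhibition of growth was derived by comparison with vehicle-exposed cultures.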

[13] = NCI Yeast Anticancer Drug Screen. Data for the rad18 strain (AID 177); conditions: S. cerevisiae rad18 mutant growth inhibition, stronger effect = higher value
In short: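 A genetically defined yeast mutant impaired in DNA damage repair was treated with test compounds, then its growth was measured against cultures receiving vehicle alone.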

[14] = at 5.0 µM (retest, dose inferred, filed as 0.5)
[15] = at 50.0 µM (retest, dose inferred, filed as 5.0)

Measured: growth inhibition

Cc1nc2ccc(Br)cc2c(=O)n1-c1ccc(NC2OCC(O)C(O)C2O)cc1 (stereo not given)
active: [2]; at 100.0 µM 81% | [3]; at 100.0 µM 86% | [4]; at 100.0 µM 90% | [5]; at 100.0 µM 79% | [8]; at 100.0 µM 90% | [9]; at 100.0 µM 86% | [10]; at 100.0 µM 90% | [11]; at 100.0 µM 89% | [12]; [15] 79% | [13]; at 100.0 µM 91%
inactive: [1]; at 1.2 µM 1% | [1]; at 3.7 µM -1% | [1]; at 11.0 µM -1% | [1]; at 33.0 µM 5% | [1]; at 100.0 µM 13% | [2]; at 1.2 µM 6% | [2]; at 3.7 µM 9% | [2]; at 11.0 µM 24% | [2]; at 33.0 µM 41% | [3]; at 1.2 µM -3% | [3]; at 3.7 µM 17% | [3]; [14] 11% | [3]; at 11.0 µM 14% | [3]; at 33.0 µM 53% | [3]; [15] 0% | [3]; at 50.0 µM 62.1% and 46.9% | [4]; at 1.2 µM 12% | [4]; at 3.7 µM 14% | [4]; [14] 1% | [4]; at 11.0 µM 23% | [4]; at 33.0 µM 54% | [4]; [15] 45% | [4]; at 50.0 µM 38.2% and 56.2% | [5]; at 1.2 µM 4% | [5]; at 3.7 µM 5% | [5]; at 11.0 µM 14% | [5]; at 33.0 µM 32% | [6]; at 1.2 µM 5% | [6]; at 3.7 µM 11% | [6]; at 11.0 µM 14% | [6]; at 33.0 µM 39% | [6]; at 100.0 µM 48% | [7]; [14] -3% | [7]; [15] 53% | [7]; at 50.0 µM -15.2% and 12.8% | [8]; at 1.2 µM 4% | [8]; at 3.7 µM 8% | [8]; [14] 7% | [8]; at 11.0 µM 17% | [8]; at 33.0 µM 49% | [8]; [15] 60% | [9]; at 1.2 µM 1% | [9]; at 3.7 µM 4% | [9]; at 11.0 µM 14% | [9]; at 33.0 µM 43% | [10]; at 1.2 µM 9% | [10]; at 3.7 µM 9% | [10]; at 11.0 µM 19% | [10]; at 33.0 µM 52% | [11]; at 1.2 µM 6% | [11]; at 3.7 µM 12% | [11]; at 11.0 µM 25% | [11]; at 33.0 µM 61% | [12]; [14] -38% | [12]; at 50.0 µM 62.4% and 13.8% | [13]; at 1.2 µM 4% | [13]; at 3.7 µM 6% | [13]; at 11.0 µM 18% | [13]; at 33.0 µM 55%
73.2% (active) and -5.1% (inactive): [8]; at 50.0 µM
